Experimental data: ChEMBL document CHEMBL4513141, “CO-ADD screening of NIH (USA) - Clinical Collection” (2021)
Results with a measured potency or affinity are listed apart.

Columns and labels:
Staphylococcus aureus = conditions: Concentration 20 uM; ASSAY_TEST Inhibition of Bacterial Growth; detection method Absorption (OD600); MEDIA CAMHB; plate type 384well; NBS; CORNING #3640; time 18 hr
Escherichia coli = conditions: Concentration 20 uM; ASSAY_TEST Inhibition of Bacterial Growth; detection method Absorption (OD600); MEDIA CAMHB; plate type 384well; NBS; CORNING #3640; time 18 hr

Compound	Inhibition (Staphylococcus aureus) [%]	Inhibition (Escherichia coli) [%]
CCCc1c(OCCCCc2nnn[nH]2)ccc(C(C)=O)c1O [TOMELUKAST]	5.76	7.84
CCN(Cc1ccncc1)C(=O)C(CO)c1ccccc1 (stereo unspecified) [TROPICAMIDE]	7.97	5.49
N[C@@H](Cc1cc(I)c(Oc2cc(I)c(O)c(I)c2)c(I)c1)C(=O)O [LEVOTHYROXINE]	-5.39	-12.96
